Laboratory results reported in PubChem BioAssay (NCATS).
Where “and” joins values, the source holds several entries; their conditions need not be identical. Equal values may be shown once. Results filed as inconclusive are left out. Calls of active or inactive are those of the source. Unless noted, the call rests on the fitted dose curve; in most records, active means well fitted curve in either direction with a large enough effect (not every such curve was filed as active); inconclusive means small, poorly fitted or top-dose-only effect, or another doubt; inactive means flat fitted curve, though single readings scatter.

What was measured:
[1] = AP1 Signaling Pathway (AID 357);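 further: ME-180 reporter cells stimulated with EGF at its EC50 level; on the % scale 0 is the no-effect control and ±100 the full control effect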
How it was run: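 Cells are seeded overnight, exposed to compound titrations and an EC50 level of EGF for 5 hours at 37 °C, then loaded with CCF4 dye for 2.5 hours. Beta-lactamase activity under the AP-1 element is read as a blue/green ratio.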

[2] = NFAT Signaling Pathway (AID 444); conditions: Jurkat NFAT-bla M1, carbachol, beta-lactamase ratio, 5 h;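 further: carbachol stimulus at about its EC50 of 1 µM final; on the % scale 0 is the no-effect control and ±100 the full control effect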
How it was run: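 Read-out: CCF4 FRET ratio (460 nm/530 nm) after 1 h RT dye loading, used for %activity and AC50 from titration series. Cells: Jurkat NFAT-β-lactamase/M1 line, treated with compound plus 1 uM carbachol for 5 h, 37 °C.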

[3] = Stat Signaling Pathway (AID 446); conditions: ME-180 SIE beta-lactamase reporter, IL-6 stimulated, 5 h;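 further: ME-180 cervical cancer cells given 40 pM IL-6 alongside compound; SIE-controlled beta-lactamase reporter measured as 460/530 nm FRET emission ratio; on the % scale 0 is the no-effect control and ±100 the full control effect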
How it was run: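 ME-180 cells carrying a SIE-driven beta-lactamase reporter are stimulated with 40 pM IL-6 for 5 h at 37C in the presence of compound. The 460/530 nm FRET substrate ratio is read after 2.5 h at RT. Data are normalised to 300 pM IL-6 and to 125 nM JAK inhibitor controls.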

[4] = molecular target: Glucocorticoid receptor (Homo sapiens) (UniProt P04150); assay: GR-GFP Redistribution (AID 450;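 active means compounds whose dose series gives a full or clear partial fitted curve of increased nuclear translocation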; further: potency means the concentration at half of the fitted maximal effect); conditions: U2OS GR-GFP nuclear translocation, laser cytometry, 2 h
Chain of Glucocorticoid receptor (Homo sapiens) (P04150 whole entry, looked up, the tested form may be a part): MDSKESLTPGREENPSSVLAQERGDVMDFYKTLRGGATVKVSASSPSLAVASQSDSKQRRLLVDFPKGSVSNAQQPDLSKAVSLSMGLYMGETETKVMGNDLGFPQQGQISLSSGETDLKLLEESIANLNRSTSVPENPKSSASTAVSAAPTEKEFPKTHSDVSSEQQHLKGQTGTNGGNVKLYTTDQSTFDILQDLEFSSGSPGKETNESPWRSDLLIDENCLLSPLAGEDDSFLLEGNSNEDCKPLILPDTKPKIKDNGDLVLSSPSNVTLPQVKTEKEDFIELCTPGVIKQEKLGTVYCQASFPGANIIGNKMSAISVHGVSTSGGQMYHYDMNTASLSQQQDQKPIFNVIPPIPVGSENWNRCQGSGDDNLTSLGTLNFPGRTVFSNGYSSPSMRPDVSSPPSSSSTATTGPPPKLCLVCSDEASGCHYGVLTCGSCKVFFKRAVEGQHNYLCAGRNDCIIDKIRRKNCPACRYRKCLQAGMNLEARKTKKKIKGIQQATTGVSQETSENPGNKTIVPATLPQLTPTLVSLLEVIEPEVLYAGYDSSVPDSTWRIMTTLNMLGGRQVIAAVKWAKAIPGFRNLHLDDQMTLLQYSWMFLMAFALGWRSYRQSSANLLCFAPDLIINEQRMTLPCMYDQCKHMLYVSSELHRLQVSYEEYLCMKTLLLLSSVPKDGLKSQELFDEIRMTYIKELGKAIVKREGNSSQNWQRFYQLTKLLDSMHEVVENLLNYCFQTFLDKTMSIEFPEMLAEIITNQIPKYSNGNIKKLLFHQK

[5] = molecular target: Glucocorticoid receptor (Homo sapiens) (UniProt P04150); assay: GR-EFC Redistribution (AID 451; calls by dose curve; further: potency means the concentration at half of the fitted maximal effect); conditions: CHO-K1 GR-EFC translocation, beta-gal luminescence, 2 h
How it was run: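 Translocation of GR-ED fusion to nuclear EA restores b-gal, read by luminescence after 1 h room-temperature detection. Engineered CHO-K1 biosensor cells, 1,000/well, exposed 2 h at 37 C to titrations up to 46 uM final.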

[6] = molecular target: Mitogen-activated protein kinase 10 (Mus musculus) (UniProt Q61831); assay: JNK3 AlphaScreen Assay (AID 530);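 further: kinase came from lysate of stimulated human HepG2 cells; signal reports phosphorylation of biotinylated GST-cJun 1-79 at Ser73 with 10 µM ATP; on the % scale 0 is the no-effect control and ±100 the full control effect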
How it was run: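 Room-temperature AlphaScreen kinase assay; pre-activated HepG2 lysate as JNK3 source, biotin-GST-cJun(1-79) substrate, 10 uM ATP, compound 15 min preincubation.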

[7] = molecular target: Cytochrome P450 1A2 (Homo sapiens) (UniProt P05177); assay: p450-cyp1a2 (AID 410; calls by dose curve; further: potency means the concentration at half of the fitted maximal effect;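 on activity change, negative = inhibition: -100% = full effect of reference inhibitor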)
Chain of Cytochrome P450 1A2 (Homo sapiens) (P05177 whole entry, looked up): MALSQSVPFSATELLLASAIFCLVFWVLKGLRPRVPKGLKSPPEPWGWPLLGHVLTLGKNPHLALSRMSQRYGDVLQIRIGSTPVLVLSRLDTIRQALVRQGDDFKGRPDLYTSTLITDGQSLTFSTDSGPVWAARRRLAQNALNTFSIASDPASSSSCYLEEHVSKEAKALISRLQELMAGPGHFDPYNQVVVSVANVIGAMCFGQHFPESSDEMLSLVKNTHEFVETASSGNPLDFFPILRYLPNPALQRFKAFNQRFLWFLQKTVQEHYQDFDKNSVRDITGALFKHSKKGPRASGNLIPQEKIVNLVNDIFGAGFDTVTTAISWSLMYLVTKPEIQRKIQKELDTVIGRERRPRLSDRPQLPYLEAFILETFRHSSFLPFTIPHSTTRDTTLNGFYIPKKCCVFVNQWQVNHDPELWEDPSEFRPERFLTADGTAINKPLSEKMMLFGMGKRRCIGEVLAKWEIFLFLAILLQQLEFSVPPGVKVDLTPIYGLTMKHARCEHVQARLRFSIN
How it was run: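 Human CYP1A2 (20nM) demethylated Luciferin-ME at its Km (100uM) in 100mM KPO4. After 10 min compound preincubation, NADPH regeneration ran the reaction 60 min at room temperature. Luciferin was read by luminescence, normalized to 57 uM furafylline.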

[8] = Cell Viability - BJ (AID 421; calls by dose curve;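 further: potency means the concentration at half of the fitted maximal effect; cells exposed to compound for 40 hours at 37 °C before readout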); conditions: BJ fibroblast viability, qHTS
How it was run: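 Normal human BJ foreskin fibroblasts, 1500/well in complete medium, treated 40 hr at 37 °C. Cellular ATP by CellTiter-Glo luminescence; normalized to DMSO and 100 uM tamoxifen, AC50 from Hill fit.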

[9] = Cell Viability - Jurkat (AID 426;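 active means dose-dependent loss of cell ATP signal giving a full or clear fitted curve, ranked by lower potency value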; further: potency means the concentration at half of the fitted maximal effect); conditions: qHTS
How it was run: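 Jurkat (clone E6-1, human T-cell leukemia) cells, 5000/well in complete medium, were exposed to compound for 40 hr at 37 °C. Viability was read as intracellular ATP by CellTiter-Glo luminescence; AC50 came from Hill fits of concentration-response data.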

[10] = Cell Viability - N2a (AID 540; active means well fitted curve in the direction sought with a large enough effect; an effect the other way counts as inactive or inconclusive;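 further: plate controls were DMSO alone for no effect and tamoxifen control for full effect; nearly all actives have a fitted effect of over 45% in size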); conditions: N2a mouse neuroblastoma cell viability; at 92.2 µM (top of the series)
How it was run: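 Mouse neuroblastoma N2a cells (1500/well) were preincubated 5 hr at 37 °C, then exposed to compounds for 40 hr at 37 °C in complete medium. Viability was read as intracellular ATP by CellTiter-Glo luminescence; AC50 from Hill fits.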

[11] = Cell Viability - NIH 3T3 (AID 541; active means well fitted curve in the direction sought with a large enough effect; an effect the other way counts as inactive or inconclusive;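 further: plate controls were DMSO alone for no effect and tamoxifen positive control for full effect; nearly all actives have a fitted effect of over 25% in size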); conditions: NIH 3T3 cell viability, qHTS; activity change, negative = cytotoxicity: at 92.2 µM (top of the series)
How it was run: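 NIH 3T3 mouse embryo fibroblasts (1000 cells/well) were plated in complete medium and treated with compound for 40 hr at 37 °C. Viability was read as intracellular ATP by CellTiter-Glo luminescence; AC50 values came from Hill-equation fits of concentration-response data.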

[12] = Cell Viability - H-4-II-E (AID 543; active means well fitted curve in the direction sought with a large enough effect; an effect the other way counts as inactive or inconclusive; further: nearly all actives have a fitted effect of over 35% in size; further: potency means the concentration at half of the fitted maximal effect)
How it was run: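 Rat hepatoma H-4-II-E cells (1500/well) were plated, incubated 5 hr at 37 °C, then exposed to compounds for 40 hr at 37 °C. Cellular ATP was read by CellTiter-Glo luminescence; AC50 came from Hill-equation fits of concentration-response data.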

[13] = Cell Viability - SH-SY5Y (AID 544; active means well fitted curve in the direction sought with a large enough effect; an effect the other way counts as inactive or inconclusive; further: nearly all actives have a fitted effect of over 55% in size; further: potency means the concentration at half of the fitted maximal effect;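 on viability change, negative = cytotoxic: 0% = DMSO alone and -100% = 100 µM tamoxifen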); conditions: SH-SY5Y neuroblastoma cell viability; viability change, negative = cytotoxic: at 92.2 µM (top of the series)
How it was run: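 Human neuroblastoma SH-SY5Y cells (1500/well) in complete medium were exposed to compounds for 40 hr at 37 °C; intracellular ATP was then quantified by CellTiter-Glo luminescence after 20 min at room temperature. AC50 came from Hill-equation concentration-response fits.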

[14] = Cell Viability - Renal Proximal Tubule (AID 545; active means well fitted curve in the direction sought with a large enough effect; an effect the other way counts as inactive or inconclusive;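 further: 0% = DMSO only and -100% = 100 µM tamoxifen; nearly all actives have a fitted effect of over 40% in size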); conditions: renal proximal tubule cells viability; at 91.7 µM (top of the series) unless noted
How it was run: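 In this qHTS format, normal rat kidney-derived proximal tubule cells in complete culture medium receive compound titrations, then sit 40 hours at 37 °C before luciferase-based ATP quantitation; potency is reported as AC50 from concentration-response curves.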

[15] = Cell Viability - Hek293 (AID 427;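 active means compounds whose dose-response curve shows a full or clear partial loss of cell viability, called from curve shape rather than a numeric limit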;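 further: potency means the concentration at half of the fitted maximal effect; cells exposed to compound for 40 hours at 37 °C before reading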); conditions: qHTS
How it was run: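 HEK293 cells in complete medium were exposed to compound for 40 hr at 37 °C, then cellular ATP was read by CellTiter-Glo luminescence. Data were normalized to DMSO (basal) and 100 uM tamoxifen (100% inhibition), and AC50 came from Hill fits.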

[16] = Cell Viability - HepG2 (AID 433; calls by dose curve;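 further: potency means the concentration at half of the fitted maximal effect; potency for ATP loss meaning cytotoxicity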); conditions: qHTS
How it was run: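 In this qHTS format, a 40 h, 37 °C compound incubation of HepG2 cells in complete medium precedes a 20 min CellTiter-Glo step at room temperature. Tamoxifen and doxorubicin serve as positive controls; Hill-equation fits yield AC50.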

[17] = Cell Viability - MRC5 (AID 434; calls by dose curve;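 further: potency means the concentration at half of the fitted maximal effect; potency reflects cytotoxicity seen as loss of intracellular ATP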); conditions: MRC5 lung fibroblast viability, qHTS
How it was run: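 qHTS cytotoxicity in human lung fibroblast MRC5 cells; 40 hr treatment, 37 °C; cellular ATP by luciferase luminescence; DMSO = 0%, 100 uM tamoxifen = 100% inhibition; Hill-fit AC50.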

[18] = Cell Viability - SK-N-SH (AID 435; calls by dose curve;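 further: potency means the concentration at half of the fitted maximal effect; compound exposure lasted 40 h at 37 °C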); conditions: SK-N-SH neuroblastoma cell viability qHTS
How it was run: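 Human neuroblastoma line, 40 h exposure at 37 °C, ATP quantified via luciferase luminescence; DMSO and 100 uM tamoxifen define 0 and 100% inhibition for AC50 fitting.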

[19] = Cell Viability - HUV-EC-C (AID 542; active means well fitted curve in the direction sought with a large enough effect; an effect the other way counts as inactive or inconclusive; further: on the % scale 0 is the no-effect control and ±100 the full control effect; nearly all actives have a fitted effect of over 35% in size)
How it was run: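 HUV-EC-C normal human vascular endothelial cells, 1000 cells/well, pre-incubated 5 hr at 37 °C, then exposed to compounds for 40 hr at 37 °C in complete medium. Viability measured as intracellular ATP by CellTiter-Glo luminescence; AC50 from Hill fits.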

CC[N+]1(C)CCCC(OC(=O)C(O)(c2ccccc2)c2ccccc2)C1 (stereo not drawn)
inactive: outcome [1] | activity, negative = inhibition ([3]; at 17.2 µM (top of the series)) -1.5% | Potency [4] > 20.6 µM
active: activity change, negative = inhibition ([2]; at 17.2 µM (top of the series)) -75.8%

O=P1(NCCCl)OCCCN1CCCl (stereo not drawn)
inactive: outcome [1] | activity change, negative = inhibition ([2]; at 17.2 µM (top of the series)) -9.45% | activity, negative = inhibition ([3]; at 17.2 µM (top of the series)) -3.9% | Potency [4] > 20.6 µM | Potency [5] > 20.6 µM | outcome [6]

CN(C)CCN(C)CCc1ccc(Cl)c(Cl)c1
inactive: Potency [4] > 46 µM | Potency [5] > 46 µM | outcome [6]

c1ccc2c(c1)OCC(C1=NCCN1)O2 (stereo not drawn)
inactive: outcome [1] | activity, negative = inhibition ([3]; at 17.2 µM (top of the series)) -5.78% | Potency [4] > 20.6 µM

C#CCN(C)[C@H](C)Cc1ccccc1
active: Potency [7] 12.6 µM
inactive: Potency [4] > 46 µM | Potency [5] > 46 µM | outcome [6]

C=C(C)[C@H]1Cc2c(ccc3c2O[C@@H]2COc4cc(OC)c(OC)cc4[C@@H]2C3=O)O1
inactive: Potency [4] > 46 µM | Potency [5] > 46 µM

CN(C)[C@@H]1C(=O)C(C(N)=O)=C(O)[C@@]2(O)C(=O)C3=C(O)c4c(O)cccc4[C@@](C)(O)[C@H]3C[C@@H]12
inactive: outcome [1] | activity, negative = inhibition ([3]; at 17.2 µM (top of the series)) -6.17% | Potency [4] > 20.6 µM

NP(N)(=O)NC(=O)c1ccc(F)cc1
inactive: Potency [7] | Potency [4] > 46 µM | Potency [5] > 46 µM | outcome [6]

CCN(CC)C(=O)N[C@@H]1C=C2c3cccc4[nH]cc(c34)C[C@@H]2N(C)C1
inactive: outcome [1] | activity change, negative = inhibition ([2]; at 38 µM (top of the series)) -9.69% and -17.6% | activity, negative = inhibition ([3]; at 38 µM (top of the series)) 4.62% | Potency [4] > 46 µM | Potency [5] > 46 µM | outcome [6]

CC(CCc1ccccc1)NC(C)C(O)c1ccc(O)cc1 (stereo not drawn)
inactive: outcome [1] | activity, negative = inhibition ([3]; at 17.2 µM (top of the series)) 22.4% | Potency [4] > 20.6 µM

N[C@@H](Cc1ccc(N(CCCl)CCCl)cc1)C(=O)O
active: Potency [9] 18.3 µM | activity change, negative = cytotoxicity [10] -94.8% | activity change, negative = cytotoxicity [11] -113% | Potency [12] 50.1 µM | Potency [13] 251 nM | activity change, negative = cytotoxicity [14] -104%
inactive: Potency [8] > 92 µM | outcome [6]

OCCOc1ccccc1
inactive: Potency [8] > 92 µM | Potency [9] > 92 µM | Potency [15] > 92 µM | Potency [16] > 92 µM | Potency [17] > 92 µM | Potency [18] > 92 µM | outcome [6] | activity change, negative = cytotoxicity [10] -13.3% | activity change, negative = cytotoxicity [11] -18.9% | outcome [19] | Potency [12] | viability change, negative = cytotoxic [13] -18.2% | activity change, negative = cytotoxicity [14] -6.83%

C[C@]12C/C(=C/O)C(=O)C[C@@H]1CC[C@@H]1[C@@H]2CC[C@@]2(C)[C@H]1CC[C@]2(C)O
inactive: Potency [16] > 92 µM | Potency [17] > 92 µM | outcome [6]
active: Potency [9] 54.9 µM | activity change, negative = cytotoxicity [11] -114% | viability change, negative = cytotoxic [13] -95.9% | activity change, negative = cytotoxicity [14] -89.1%

NCC(CC(=O)O)c1ccc(Cl)cc1 (stereo not drawn)
inactive: outcome [1] | activity change, negative = inhibition ([2]; at 17.2 µM (top of the series)) 12.1% | activity, negative = inhibition ([3]; at 17.2 µM (top of the series)) 6.38% | Potency [4] > 20.6 µM

NCC(O)c1ccc(O)cc1 (stereo not drawn)
inactive: Potency [8] > 92 µM | Potency [9] > 92 µM | Potency [15] > 92 µM | Potency [16] > 92 µM | Potency [17] > 92 µM | Potency [18] > 92 µM | outcome [6] | activity change, negative = cytotoxicity [10] -14.9% | activity change, negative = cytotoxicity [11] -28.6% | outcome [19] | Potency [12] | viability change, negative = cytotoxic [13] -12.1% | activity change, negative = cytotoxicity [14] -6.15%
